Assay outcomes: PubChem, National Center for Advancing Translational Sciences (NCATS)
Shown are actives, neighbours in structure and some others; about 13% of the full set was active somewhere.
CHX counter – Cycloheximide Counterscreen for Small Molecule Inhibitors of Shiga Toxin | cell reporter, cycloheximide protein synthesis inhibition counterscreen | max response, % | 300,000 tested, 12% active | AID 2314, 2010; in the data active means max response mostly above about 13%, no sharp cut-off; inactive means mostly below about 14%; further: read at 38.3 µM for the half of the compounds with a filed dose
Shiga toxin inh – A qHTS for Small Molecule Inhibitors of Shiga Toxin; AID 2315, 2010; 290,000 tested, 9.2% active; Vero cells, Shiga toxin protein synthesis inhibition reporter; inhibition, % at 38.7 µM; in the data active means inhibition mostly above about 28%, no sharp cut-off; inactive means mostly below about 43%
LASV entry inh – qHTS for Inhibitors of binding or entry into cells for Lassa Virus. Lassa virus pseudotype entry inhibition, cell reporter. Potency, µM (series often up to 37.9 µM), usual class: inhibitors. 300,000 tested, 1.2% active; calls by dose curve; tested in HEK293 cells; further: nearly all actives have a fitted effect of over 50% in size
HCV inh – qHTS Assay for Inhibitors of Hepatitis C Virus (HCV); Potency, µM (doses to about 41.8 µM), most hits filed as inhibitors; AID 651820, 2012; Huh7.5.1 HCVcc-Cre infection, luciferase reporter, 44 h; 340,000 tested, 3.4% active; active means well fitted inhibition curve with a large enough effect; inconclusive means small, poorly fitted or top-dose-only effect, or another doubt; inactive means no such curve, though single readings can be large or run the other way
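HCVcc-Cre virus at an moi near 0.5 was added right after compound to cells cultured 4 h from seeding (1,000 cells/well). Luciferase activity was determined 44 h later, 15 min after substrate addition at RT.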
FMDV antiviral – High Throughput Screening for Foot and Mouth Disease Virus Antivirals; FMDV antiviral cell-based qHTS; Potency, µM (titrated, usually from 57.9 µM), actives largely listed as inhibitors; 410,000 tested, 1.2% active; AID 1159524, 2015; calls by dose curve; tested in HEK293T cells; further: read-out not given here; nearly all actives have a fitted effect of over 45% in size
MARV entry inh – qHTS for inhibitors of binding or entry into cells for Marburg Virus; Marburg virus pseudotyped entry inhibition, cell reporter; 300,000 tested, 1.8% active; Potency, µM (highest dose often 37.8 µM), usual class: inhibitors; calls by dose curve; tested in HEK293 cells
Numbers stand for hits; . = inactive; ? = inconclusive; / = no result shown.

SMILES	CHX counter	Shiga toxin inh	LASV entry inh	HCV inh	FMDV antiviral	MARV entry inh
CNC(=S)NC(CC(=O)OC)c1ccc2c(c1)OCO2 (stereo unspecified)	.	.	.	.	.	.
CCOc1ccc(NC(=O)CN(c2ccc(OCC)cc2)S(=O)(=O)c2c(C)[nH]c(=O)[nH]c2=O)cc1	.	.	/	.	.	/
Cn1c(CN2CCCC2)nc2cc(NC(=O)c3cccs3)ccc21	35	65	.	.	.	?
CCCn1cnc2sc(C(N)=O)c(C)c2c1=O	.	.	.	.	.	.
Cc1ccc(NC(=O)c2snc3ccc(Cl)cc23)cc1C	37.7	32.2	.	?	.	.
COc1ccc(/C=C(/NC(=O)c2ccco2)C(=O)NCc2ccco2)cc1OC	.	.	.	.	.	.
COc1ccc(C)cc1NC(=O)C(Sc1nnc(Nc2cc(C)ccc2OC)s1)c1ccccc1 (stereo unspecified)	.	.	.	10µM	.	?
Cc1c(Cl)cccc1NC(=O)C1CCN(c2ncnc3c2nc2n3CCCCC2)CC1	/	/	.	/	.	/
CCS(=O)(=O)N1Cc2ccccc2CC1C(=O)Nc1cccc(C)c1 (stereo unspecified)	37.3	120.1	/	.	.	/
Cc1ccc(NCCC(=O)c2ccc(Cl)c(Cl)c2)cc1	.	.	.	/	.	.
CCOC(=O)N1CCN(S(=O)(=O)c2ccc(C(=O)N(CCCN(C)C)c3nc4ccc(CC)cc4s3)cc2)CC1	17.3	.	.	?	.	?
Cc1ccc(CNC(=O)CCNS(=O)(=O)c2ccc(C)cc2)cc1	.	.	.	.	.	.
COC(=O)c1c(C)oc2ccc(N(C(=O)c3ccncc3)S(=O)(=O)c3cc(C)c(C)cc3C)cc12	/	/	?	/	.	?
Cc1noc(C)c1C(=O)N1CCN(c2ccccc2O)CC1	/	/	.	.	.	.
COc1ccc2c(c1)cc(C(=O)N[C@@H](Cc1ccccc1)C(=O)N[C@@H](C)C(=O)O)n2C	.	.	.	.	.	.
COc1ccc(C2SCC(=O)N2c2ccc(C)cc2)cc1 (stereo unspecified)	.	.	/	.	.	/
CCCc1nnc(NC(=O)CCC(=O)N2CCN(Cc3cc(F)ccc3OC)CC2)s1	.	.	/	.	?	/
CCCC/C(C)=N/NC(=O)Nc1ccccc1	18.0	40.6	.	.	.	.
CCCCCn1c2c(c(=N)c3ccccc31)CCC2	.	.	?	?	.	?
NS(=O)(=O)c1cccc(NC(=O)Nc2ccccc2)c1	11	.	.	.	.	.
COc1ccc(Cn2nnnc2C(C(C)C)N2CCN(c3ccccc3OC)CC2)cc1 (stereo unspecified)	.	.	?	?	25.1µM	?
O=c1[nH]c2ccccc2nc1/C=C(\O)c1cccs1	42	109	.	.	.	.
Cc1c(OCC(=O)C(C)(C)C)ccc2c3c(c(=O)oc12)CCCC3	.	/	/	.	.	/
CS(=O)(=O)N(CCC#N)Cc1ccco1	.	.	.	.	.	.
Cc1cc(C(=O)N/N=C/c2ccccc2Br)no1	36	60	?	.	.	.
SMILES	CHX counter	Shiga toxin inh	LASV entry inh	HCV inh	FMDV antiviral	MARV entry inh
Cc1ccc(N/N=C(\C#N)C(N)=S)c(C)c1	13	.	.	.	.	.
COc1ccc(/C(N)=N/OC(=O)Cc2ccc(C)cc2)cc1	30.1	50.1	.	.	.	.
Cc1ccc(NCCC(=O)c2cccs2)cc1C	49	58	.	.	.	?
O=C1Nc2ccccc2/C1=N\N=C\c1ccc(O)c(O)c1	.	.	?	.	.	.
COC(=O)c1ccc(NC(=O)Nc2ccc3c(c2)nc(C)n3C)cc1	14.9	68.4	.	.	.	?
O=C1CS/C(=N\NC(=O)c2ccccc2)N1	.	.	.	.	.	.
COc1ccc(NC(=O)c2c(C)oc3ccc(O)c(CN4CCC(C)CC4)c23)cc1	/	/	?	/	.	11.2µM
O=C(Cn1cccc1)N1CCc2ccccc21	.	.	.	.	.	.
c1ccc(NC2=Nc3ccccc3CC2)cc1	36.8	44.5	?	.	.	.
